An excerpt weighted towards active compounds, which were near 4.5% of everything screened.
dFosB act-1 – activators of mouse delta FosB homodimer | hit rate 0.99% among 340,000 | AID 493131 | activation, % at 25 µM | P13346 | purified delta FosB, TAMRA-CDK5 oligo fluorescence polarization; percent of positive-control signal above neutral wells;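 active = mean activation above about 17%, with every replicate also reaching it, limit read from the data, passing the limit was not always enough; inconclusive = only one of the two conditions met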
Target sequence (P13346 whole entry, looked up): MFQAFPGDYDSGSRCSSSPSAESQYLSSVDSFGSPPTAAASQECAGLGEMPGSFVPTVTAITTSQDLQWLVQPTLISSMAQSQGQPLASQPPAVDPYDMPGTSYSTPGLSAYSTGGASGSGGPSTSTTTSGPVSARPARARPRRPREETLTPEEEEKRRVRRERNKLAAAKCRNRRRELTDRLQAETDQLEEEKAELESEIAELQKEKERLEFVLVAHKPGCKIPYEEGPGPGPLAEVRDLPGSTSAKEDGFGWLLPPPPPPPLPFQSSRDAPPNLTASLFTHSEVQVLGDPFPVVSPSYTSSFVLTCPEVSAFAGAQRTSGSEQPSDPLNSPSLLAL
Rpn11 inh – inhibitors of human proteasome Rpn11; human 26S proteasome, Ub4-pepOG fluorescence polarization; 20S core pre-blocked with epoxomicin; inhibition, % at 20 µM; hit rate 0.59% among 360,000; AID 588493;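 active = inhibition at 20 µM, scaled to each plate's controls, above about 33%, limit read from the data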
Target sequence (O00487 whole entry, looked up): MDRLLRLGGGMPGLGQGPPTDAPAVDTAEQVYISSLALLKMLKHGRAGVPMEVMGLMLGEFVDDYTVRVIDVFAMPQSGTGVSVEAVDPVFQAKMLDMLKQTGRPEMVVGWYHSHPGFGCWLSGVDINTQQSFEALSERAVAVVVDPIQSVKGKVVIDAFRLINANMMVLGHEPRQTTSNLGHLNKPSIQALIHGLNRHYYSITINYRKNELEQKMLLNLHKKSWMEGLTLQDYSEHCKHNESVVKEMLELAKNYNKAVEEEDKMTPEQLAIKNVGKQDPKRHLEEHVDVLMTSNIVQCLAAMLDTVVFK
TPT1 inh – inhibitors of Candida albicans tRNA 2'-phosphotransferase TPT1 | recombinant caTPT1, FP RNA substrate dephosphorylation | inhibition, % at 5 µM | hit rate 0.81% among 300,000;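 active = inhibition above the mean of all tested compounds plus 3 SD, set per screening campaign, cut at about 24% in these data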;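 note: plate controls were DMSO alone for no effect and ferristatin control at 100 nM for full effect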
ZTA counter – ZTA (EBV) inhibition in EBNA-1 counter-screen | hit rate 0.15% among 320,000 | P03206 | inhibition, % at 11 µM | ZTA-DNA binding, fluorescence polarization; in the data active = inhibition above about 33%
NR3A LBD binder – NR3A (human) ligand-binding domain modulation. AID 1259313. Tm shift relative to glycine control, % at 25 µM. NR3A LBD differential scanning fluorimetry, Tm shift; 0% = protein alone, 100% = glycine-bound protein. hit rate 2.5% among 340,000;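 active = melting temperature shift of at least 10% of the positive control shift, at one fixed dose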
EBNA-1 inhibitor – blocks EBNA-1 binding to DNA; EBNA-1 DNA binding, fluorescence polarization; inhibition, % at 14.8 µM; hit rate 0.34% among 300,000; AID 1950; in the data active = inhibition above about 28%
dFosB act-2 – activators of mouse delta FosB homodimer DNA binding; shares compounds with dFosB act-1; purified delta FosB, TAMRA-CDK5 oligo fluorescence polarization; normalised: neutral wells 0, positive control 100; activation, % at 24.9 µM; 2,400 tested, under 10 active; AID 588690;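 active = highest replicate activation at or above 34% and every replicate reaching that threshold; inconclusive = meets only one of the two criteria; inactive = meets neither criterion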;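 note: higher polarization means more probe DNA bound by delta FosB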
* = called active by the depositor; ? = inconclusive; · = not tested or not shown.

SMILES | dFosB act-1 | Rpn11 inh | TPT1 inh | ZTA counter | NR3A LBD binder | EBNA-1 inhibitor | dFosB act-2
COc1ccc(N2C(=O)c3ccccc3NC2c2ccc(OC)c(Cn3nnc4ccccc43)c2)cc1 (stereo unspecified) | 30* | -5 | 3 | 7 | 3 | 16 | 0
Cc1ccc2[nH]c(CNC(=O)C3CCCCC3)cc2c1 | -15 | 2 | · | · | -6 | · | ·
Nc1nc(Nc2ccccc2)nc(NCc2ccco2)c1[N+](=O)[O-] | 27* | -9 | 2 | 7 | -8 | -1 | 4
Cc1nc(NC(=O)CSc2ccc(-c3nc4ccccc4[nH]3)cn2)sc1C | 47* | 8 | 9 | 5 | 20* | 26 | 2
Cc1ccccc1NC(=S)NC(NC(=O)COc1ccccc1)C(Cl)(Cl)Cl (stereo unspecified) | -6 | 6 | -7 | -13 | -5 | -5 | ·
Cc1cc(N2CCN(c3ccc(C(F)(F)F)cc3[N+](=O)[O-])CC2)c2ccccc2n1 | 12 | -3 | 1 | 5 | -8 | -5 | ·
O=C(Nc1ccc(-c2ccc3nncn3n2)cc1)c1ccc(Br)o1 | 54* | 14 | 4 | -7 | 10 | 0 | 4
COc1ccc(CNC(=O)CCCCCNc2nc(=S)[nH]c3ccccc23)cc1 | 39* | -2 | 0 | 0 | -1 | 3 | 2
COc1ccc(OCC(=O)N/N=C2/C=C(C)CC2)cc1 | -2 | -8 | -3 | -17 | -2 | -8 | ·
COc1ccccc1-c1nc2ccc(Cl)cc2c(=O)n1O | -5 | 0 | -4 | -5 | 0 | -20 | ·
COc1ccc2c(c1)CCc1c(C(=O)Nc3ccn(Cc4ccc(C)cc4)n3)noc1-2 | 28* | 0 | 0 | -11 | 2 | 2 | -4
COc1ccc(Cl)cc1C(=O)NNC(=O)c1cc2ccccc2o1 | 35* | 0 | · | · | 1 | · | 1
O=c1c2ccccc2nc(N/N=C/c2ccc(O)cc2)n1O | 4 | -3 | -5 | 7 | -3 | 17 | ·
COc1ccc(Cl)cc1NC(=O)Cn1nnc(C(=O)NCc2ccc3c(c2)OCO3)c1N | 39* | -5 | 1 | -10 | -1 | 3 | 0
CC(NC(=O)c1cc(F)c(F)c(F)c1F)c1ccc(-n2ccnc2)cc1 (stereo unspecified) | -3 | 7 | 1 | -8 | -1 | 2 | ·
CCc1ccc(NC(=O)Cn2c(=O)c3cccn3c3ccccc32)cc1 | 32* | 9 | 1 | -5 | 3 | 10 | 5
O=C(NNC(=O)c1ccc(-c2ccccc2)cc1)Nc1ccc(F)cc1F | 30* | 1 | 2 | 12 | 1 | 3 | -3
COc1ccc(C(=O)O/N=C(\N)c2ccccc2)cc1 | -15 | 4 | -4 | -2 | · | -6 | ·
CC(=O)OCC1=C(C(=O)O)N2C(=O)[C@@H](NC(=O)Cc3ccccc3)[C@H]2SC1 | -5 | -3 | · | · | 1 | · | ·
O=C(COc1ccc2c(c1)oc(=O)c1ccccc12)NCCCN1CCOCC1 | -38 | -1 | 2 | 8 | 0 | 0 | ·
COC(=O)c1cc(NC(=O)CC2Oc3ccccc3NC2=O)cc(C(=O)OC)c1 (stereo unspecified) | -17 | 0 | 0 | 6 | -4 | 6 | ·
CN([C@@H](Cc1ccc(OS(=O)(=O)c2cccc3cnccc23)cc1)C(=O)N1CCN(c2ccccc2)CC1)S(=O)(=O)c1cccc2cnccc12 | 21* | 18 | -6 | -16 | -1 | 14 | 2
CC1CCN(CCCNC(=O)C2CC(=O)N(C3CCCCCC3)C2)CC1 (stereo unspecified) | -3 | -5 | 2 | -8 | 0 | -13 | ·
COc1ccc(NC(=O)Cn2nc(C(=O)O)c3ccccc3c2=O)cc1Cl | 93* | 1 | -2 | 2 | -4 | -9 | 4
N#C/C(=C/c1cccn1-c1cccc(C(=O)O)c1)c1ccc(Cl)cc1 | -4 | 18 | -1 | 8 | -6 | 5 | ·
SMILES | dFosB act-1 | Rpn11 inh | TPT1 inh | ZTA counter | NR3A LBD binder | EBNA-1 inhibitor | dFosB act-2
CN1CCN(C2=Nc3c(Cl)cc(Cl)c4cccc2c34)CC1 | 20* | 28 | -16 | 13 | -1 | 12 | -1
CCOc1ccc(-n2nnnc2SCC(=O)Nc2ccc(NC(C)=O)cc2)cc1 | 19* | -2 | 3 | -8 | -1 | -7 | 4
Cc1ccc(NC(=O)c2c(F)cccc2Cl)cc1S(=O)(=O)N1CCOCC1 | -11 | 4 | · | 16 | -4 | · | ·
CC(C)c1nc(C(=O)N2CCCC(CCC(=O)N(C)CCc3ccccn3)C2)cs1 (stereo unspecified) | 0 | -6 | 0 | 13 | -2 | 4 | ·
Cn1c(SCc2ccc(F)cc2Cl)nc2ccccc2c1=O | 0 | 0 | · | -2 | 0 | · | ·
Cc1ccc(Cl)cc1NC(=O)C(=O)N/N=C/c1ccc2c(c1)OCO2 | 40* | -12 | · | · | 1 | · | -1
O=C(CCCN1C(=O)C(c2ccccc2)Oc2cccnc21)NCCc1ccc(Cl)cc1 (stereo unspecified) | -3 | 2 | 0 | -8 | -2 | -2 | ·
O=C(CSc1nnnn1-c1ccccc1)Nc1nsc(-c2ccc(Cl)cc2)n1 | 58* | 3 | -1 | -8 | -11 | 0 | 2
CC(=O)Nc1ccc(Nc2cc(C)nc3c(-c4ccc(Cl)cc4)cnn23)cc1 | 18* | 1 | 1 | -6 | 30* | -7 | -7
CCn1cc(Br)c(C(=O)Nc2sc3c(c2C(N)=O)CCCC3)n1 | 76* | 13 | -5 | -5 | 4 | 12 | 0
O=C(Cc1c(Cl)cccc1Cl)NCCc1ccc(Cl)cc1 | 20* | 1 | 0 | 10 | -5 | 11 | 0
COc1ccc(N(CC(=O)Nc2ccc3c(c2)OCCO3)S(=O)(=O)c2c(C)noc2C)cc1 | 37* | -3 | 0 | -26 | -6 | -9 | 3
Cc1ccc(CNC(=O)c2ccc(NC(=O)C3=CSCCO3)cc2)cc1 | 28* | -2 | 0 | -1 | -7 | 9 | -8
O=C(COc1ccccc1[N+](=O)[O-])N/N=C/c1ccccn1 | -4 | -4 | -2 | 21 | -2 | 5 | ·
CC(=O)c1ccc(NC(=O)c2ccc(-n3cnnn3)cc2)cc1 | 24* | -5 | · | · | · | · | 2
O=C1COc2ccc(C(=O)COc3ccc([N+](=O)[O-])cc3)cc2N1 | 18* | 5 | 1 | 2 | -1 | 6 | 2
CN(C)CCNc1ncnc2c1ncn2[C@H]1CN(Cc2cccnc2)C[C@@H](CO)O1 | · | 2 | · | · | · | · | ·
